Screening data (PubChem)
HT1080 IDH1KD tx: qHTS for induction of synthetic lethality in tumor cells producing 2HG: qHTS for the HT-1080-IDH1KD cell line. 360,000 compounds, 2% hits. Potency, µM (highest dose often 46.1 µM), inactives show at the highest dose activity, negative = toxicity, hits mostly cytotoxic. HT-1080 IDH1 knockdown viability, ATP luminescence, 48 h;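 note: potency is the fitted concentration of half-maximal effect; 0% = DMSO wells and -100% = cell-free medium wells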
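Luminescent ATP read-out (CellTiter-Glo, 10 min at room temperature) after 48 h compound exposure at 37 °C gave viability of IDH1-knockdown HT-1080 cells. Activity was normalised to DMSO and cell-free wells, then fitted as concentration-response curves.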
IL-1B inflam inh: qHTS for Inhibitors of Inflammasome Signaling: IL-1-beta AlphaLISA Primary Screen; THP-1 LPS/ATP IL-1B secretion, AlphaLISA, 16 h; active compounds read low; activity change, % at 57.5 µM; 360,000 compounds, 4.7% hits; in the data active = activity change below about -50%; inconclusive = mostly about -30% to -49%
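Secreted IL-1B measured by AlphaLISA bead assay after 16 h compound exposure of THP-1 cells; compounds (final up to 57.5 uM) added 1 h before LPS (250 ng/mL) and ATP (1.25 mM) stimulation; lower signal means less secretion.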
TDP1 cell noCPT: qHTS for Inhibitors of human tyrosyl-DNA phosphodiesterase 1 (TDP1): qHTS in cells in absence of CPT; DT40 Tdp1-/- hTDP1 cells, no CPT, ATP luminescence, 48 h; Potency, µM (doses to about 46.2 µM), for the others: top-dose activity change, negative = growth inhibition, most hits filed as inhibitors; 420,000 compounds, 15% hits; note: potency is the fitted concentration of half-maximal effect; nearly all actives have a fitted effect of over 55% in size
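Compound effects on proliferation are scored in DT40 Tdp1-/-;hTDP1 cells in the absence of CPT. ATP levels (CellTiter-Glo luminescence) are recorded after a ≥48 hr, 37 °C incubation.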
TDP1 cell CPT: qHTS for Inhibitors of human tyrosyl-DNA phosphodiesterase 1 (TDP1): qHTS in cells in presence of CPT; AID 686979, 2013; 420,000 compounds, 12% hits; Potency, µM (highest dose often 46.2 µM), inactives show at the highest dose activity change, negative = growth inhibition, most hits filed as inhibitors; chicken DT40 Tdp1-/-;hTDP1 cells + 20 nM CPT, ATP luminescence, 48 h; note: potency is the fitted concentration of half-maximal effect; nearly all actives have a fitted effect of over 55% in size
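Chicken DT40 Tdp1-/- cells complemented with human TDP1, 400 cells/well, exposed to compounds plus 20 nM camptothecin for at least 48 h at 37 C; viability read as ATP content by CellTiter-Glo luminescence.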
HT1080-NT tox: qHTS for induction of synthetic lethality in tumor cells producing 2HG: qHTS for the HT-1080-NT fibrosarcoma cell line. HT-1080-NT fibrosarcoma viability, CellTiter-Glo ATP luminescence, 48 h. Potency, µM (top dose mostly 46.1 µM), inactives show at the top dose activity, negative = less viability, hits mostly cytotoxic. 360,000 compounds, 1.6% hits;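 note: NT is the 2HG producing partner of a matched IDH1 knockdown line; potency is the fitted concentration of half-maximal effect; 0% = DMSO-treated cells and -100% = media-only wells without cells; nearly all actives have a fitted effect of over 55% in size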
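HT-1080-NT fibrosarcoma cells (2HG-overproducing), 750 cells/well in RPMI with 5% FBS, dosed after 2 h and incubated 48 h at 37C. CellTiter-Glo luminescence normalized to DMSO and no-cell wells; concentration-response curves fitted and classed.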
ELG1 DNA repair: qHTS screen for small molecules that inhibit ELG1-dependent DNA repair in human embryonic kidney (HEK293T) cells expressing luciferase-tagged ELG1; HEK293T ELG1-luciferase reporter, luminescence, 16 h; DNA damage induced by 5-fluorouridine; Potency, µM (highest dose often 46.1 µM), without a hit: at the highest dose activity change, negative = inhibition, most hits filed as inhibitors; 330,000 compounds, 2.3% hits; AID 504467, 2011; note: potency is the fitted concentration of half-maximal effect; nearly all actives have a fitted effect of over 55% in size
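Luminescence from the luciferase reporter, measured 30 min after ONE-Glo reagent at room temperature, was the read-out. Beforehand, 2,000 cells per well were exposed for 16 hr at 37 °C to 5-fluorouridine together with compound or vehicle.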
The depositor's hits bear a star; ? = inconclusive; . = no result shown; [ ] = another dose, or the depositor's remark. The list is not random: actives were taken first. Their share in the collection is about 19%. Unless noted, calls come from the whole dose curve; as a rule, active = well fitted curve in the direction sought with a large enough effect; inconclusive = small, poorly fitted or top-dose-only effect, or another doubt; inactive = no such curve, though single readings can be large; an effect the other way counts as inactive or inconclusive. Unless noted, % is set by controls: 0 for no effect and ±100 for the full control effect.

SMILES	HT1080 IDH1KD tx	IL-1B inflam inh	TDP1 cell noCPT	TDP1 cell CPT	HT1080-NT tox	ELG1 DNA repair
COc1cccc(/C=N/NC(=O)c2cc3cc([N+](=O)[O-])ccc3s2)c1O	2.9µM*	77	0.46µM*	0.92µM*	4.1µM*	?
COc1cccc(C(C)(O)c2nc(/C=C/c3ccccc3)cs2)c1 (configuration not stated)	-20%	29	18µM*	?	-29%	.
Cc1cccc2[nH]cc(/C=C3/C=Nc4ccccc43)c12	.	.	4µM*	7.9µM*	.	.
CCn1ccnc1CN(C)Cc1c(C(=O)N2C[C@@H](C)O[C@@H](C)C2)nc2ccc(Cl)cn12	3%	18	-5%	-7%	10%	11%
Cc1ccc(C)c(Cn2nnc(C(=O)NCc3ccccc3)c2N)c1	.	.	?	-16%	.	.
COc1cc(C=Cc2nnc3c4ccccc4cnn23)cc(OC)c1OC	-3%	-29	0.82µM*	3.3µM*	6%	.
COc1ccc(NC(=O)CCc2nnc3n(C)c(=O)c4sccc4n23)cc1	.	.	-26%	?	.	.
CCOc1ccc(OCCn2c(=S)[nH]c3ccccc32)cc1	-4%	-16	-26%	-7%	3%	-4%
O=C1NCCOC(=O)[C@@H](Cc2ccc(F)cc2)C/C=C\C[C@@H]1CC(=O)N(CCO)Cc1ccccc1	1%	8	21µM*	18µM*	0%	?
CCc1nc(N2CCN(C(=O)c3ccco3)CC2)c2oc3ccccc3c2n1	?	-27	21µM*	21µM*	?	?
O=C(c1ccccc1)c1ccc(C(=O)N2CCN(c3ccccc3O)CC2)cc1	1%	?	12µM*	26µM*	0%	.
CCC(CO)Oc1cc(NCc2ccc(C(F)(F)F)cc2)c2ncn(C(C)C)c2c1 (configuration not stated)	0%	-25	?	?	0%	?
COc1ccc(NC(=O)c2nc3ccccc3s2)cc1	-7%	-25	-21%	25%	0%	?
CCC(Oc1ccc(F)cc1)C(=O)Nc1nc(-c2ccc(F)cc2)ns1 (configuration not stated)	.	.	10µM*	18µM*	.	.
CC(C)(C)c1ccc(C(=O)Nc2cccc([N+](=O)[O-])c2)cc1	-7%	-98*	18µM*	16µM*	-17%	?
COc1cccc(C(=O)Nc2nc3nc(C)c(C)c(=O)n3[nH]2)c1	.	.	-5%	-10%	.	.
OCc1ccc2c(c1)c(-c1ccc3c(c1)OCCO3)c(-c1ccccc1)n2-c1ccccc1	-18%	0	23µM*	18µM*	?	16µM*
O=C(NCc1ccccc1)Nc1cccn(Cc2cccc(F)c2)c1=O	5%	-6	5%	0%	6%	5%
C(=N\Nc1nc(Nc2ccccc2)nc(N2CCOCC2)n1)/c1c[nH]c2ccccc12	?	-81*	8.2µM*	12µM*	?	16µM*
COc1ccc(-c2noc(CSCC(=O)Nc3ccc(C)cc3Br)n2)cc1OC	.	.	-22%	-30%	.	.
COC(=O)C1=C(C)N(Cc2ccccc2)C(=NCCCCO)N[C@H]1CCc1ccccc1	-5%	?	16µM*	?	-9%	8%
O=C(O)CCCC(=O)N1CCN(c2cccc(Cl)c2)CC1	8%	4	3%	-3%	-3%	-12%
COc1ccc(N(CC(=O)N2CCN(c3ccc(F)cc3)CC2)S(=O)(=O)c2c(C)noc2C)cc1	4%	-1	?	26µM*	-4%	-1%
COc1cccc(NC(=O)CN(C)C(=O)CCCc2c[nH]c3ccccc23)c1	-16%	-30	?	-14%	-3%	-11%
NCC1CCC(C(=O)O)CC1 (configuration not stated)	.	.	-9%[21.1 µM]	7%[21.1 µM]	.	.
SMILES	HT1080 IDH1KD tx	IL-1B inflam inh	TDP1 cell noCPT	TDP1 cell CPT	HT1080-NT tox	ELG1 DNA repair
CCOc1ccc(C(=O)NCCS(=O)(=O)N2CCN(c3cccc(Cl)c3)CC2)cc1	.	.	-13%	?	.	.
Cc1ccc(C)c(N2CCN(S(=O)(=O)c3ccc4c(c3)CCC(=O)N4)CC2)c1	.	.	.	.	.	-5%
CC(=O)c1cn(N2CCCCC2)c(=O)[nH]c1=O	-3%	-4	-2%	6%	16%	14%
CCSc1nnc(NC(=O)c2csc3c2CCC(C)C3)s1 (configuration not stated)	4%	32	?	18µM*	8%	3%
COC(CNC(=O)CCc1c(C)nc2c(c(C)nn2-c2ccc(C)cc2)c1C)OC	5%	-18	?	?	4%	-27%
CC1=CC(C)(C)N(S(=O)(=O)c2ccc(F)cc2)c2ccc(C)cc21	?	37	5.8µM*	?	7.1µM*	-4%
c1ccc(N2CC3COc4ccccc4C3=N2)cc1 (configuration not stated)	9%	48	-10%	2%	2%	.
CCOC(=O)C1=CCN(S(=O)(=O)c2ccc(C)cc2)C1c1cccc(F)c1 (configuration not stated)	-5%	-7	23µM*	?	-2%	.
CC(=O)Nc1ccc(NC(=O)CSc2ncnc3sc(C)c(C)c23)cc1	5%	-27	?	-6%	-1%	-5%
COc1ccc(NC(=O)C(C)n2nc(-c3ccc(C)c(C)c3)ccc2=O)cc1OC (configuration not stated)	.	.	16µM*	23µM*	.	.
CCOC(=O)c1sc(SCC(=O)Nc2ccc(N(C)C)cc2)nc1N	?	-67*	-22%	-6%	-1%	6%
O=C(CN1C(=O)C2CC=CCC2C1=O)Nc1nc(-c2ccc(F)cc2)cs1 (configuration not stated)	-6%	11	?	?	-1%	?
